Data from ChEMBL document CHEMBL4513216, “Probing the Open Global Health Chemical Diversity Library for Multistage-Active Starting Points for Next-Generation Antimalarials” (ACS Infect Dis, 2020).
The whole screen tested about 69,000 compounds, of which about 8,600 (12%) showed an effect of 50% or more. This excerpt belongs to a sample that is enriched for strong results.

system: Plasmodium berghei; assay: Screen against P. berghei liver stage (PbLuc), transformed with Luciferase, at 10uM; assay type: functional, HepG2; conditions: tested at 10 uM

SMILES | INHIBITION [%]
Cc1ccccc1N1CC2(CCCCN2CC2CC2)CC1=O (configuration not stated) | 5.63
c1csc(-c2noc(CNCCn3cccn3)n2)c1 | 18.2
Cc1nccn1C1CCCN(C(=O)c2ccc3c(c2)OCCCO3)C1 (configuration not stated) | 47
COCCc1ncc(-c2c(C#N)c(N)nc3c2CCc2[nH]ccc2-3)cn1 | 27.9
Cn1ccnc1-c1nc(N2CCCCC2)ncc1-c1ccccc1F | 54.8
Cc1ccc2c(n1)N(Cc1ccncc1)CCN(S(C)(=O)=O)C2 | 36.9
Cc1ccc(C(CNCc2cccc3c2OCO3)N2CCOCC2)o1 (configuration not stated) | 29.4
O=C1CN(C(=O)c2cc3c(F)cc(Br)cc3[nH]2)CCN1 | -44.2
CCS(=O)(=O)NCc1cccnc1N1CCCC(O)C1 (configuration not stated) | 89.1
CN(C(=O)NCc1ccsc1)C1CCN(c2ccccc2)C1=O (configuration not stated) | -10.2
Cc1cccn2c(=O)cc(CSCC(=O)Nc3nnc(C(C)C)s3)nc12 | 14.7
Cc1cc(NCCO)nc2[nH]nc(N)c12 | 26.7
Cc1cccc(CN2CCC3(CCCN(C(=O)c4ccsc4)C3)C2=O)n1 (configuration not stated) | 12.6
Cc1noc(C)c1C(=O)Nc1ccc2ncn(CC(C)C)c(=O)c2c1 | 29.9
CNC(=O)NC(=O)C(NCc1cccs1)c1ccccc1 (configuration not stated) | 64.7
COc1ccc(C(C)NCc2ccc(OC)c(OC)c2OC)cc1F (configuration not stated) | 67.1
CC1N(C)C(=O)COC12CCN(C(=O)CCc1ccccc1)CC2 (configuration not stated) | 6.83
Cc1nc(C)n(CC2CCCN2c2ncnc3ccsc23)n1 (configuration not stated) | 27.8
CN(CCCc1n[nH]c(N)c1C#N)C(=O)Nc1cc(Cl)cc(Cl)c1 | 63.7
Cn1cc(CN2CCCC3(CCN(C(=O)c4ccoc4)C3)C2)cn1 (configuration not stated) | 42.7
CSCc1nc(CNC(=O)c2cnn(C(C)C)c2)cs1 | 55
Cc1ccc(-c2cc(N)c(=O)n(C(C)C(N)=O)n2)o1 (configuration not stated) | -6.88
CCCN(Cc1nccn1C)C(=O)c1cc(C)nc(C)n1 | 42.1

SMILES | INHIBITION [%]
O=C(Nc1ccc2c(c1)OCCO2)N1CCCN(Cc2cccs2)CC1 | -14.1
Cc1cc(NCCNc2cccnc2)nc(N)n1 | 36.8
Fc1ccc(C2CN(c3ncnc4nc[nH]c34)CCO2)cc1 (configuration not stated) | -28.6
CN(Cc1cccc(O)c1)Cc1cnn(C)c1 | 10
Cc1cc(C2CCCN(S(=O)(=O)c3cn[nH]c3)C2)ccn1 (configuration not stated) | 19.6
CCN(CCNC(=O)Nc1nnc(C)s1)C(=O)OC(C)(C)C | -19.3
Cc1cccc(N2CC[C@@H]3CN(Cc4csc(C)n4)CCO[C@@H]3C2)n1 | 66.5
Cc1cc(C(=O)NC2CCc3nc(C)cn3C2)[nH]n1 (configuration not stated) | -3.26
CC(C)c1nnc2n1CCN(Cc1cc(Cl)c3c(c1)OCO3)C2 | 33.7
c1cncc(COC[C@@H]2CCC[C@]23CNCCO3)c1 | 22.2
NC(=O)C(CNC(=O)COCC(F)(F)F)Cc1ccc(F)cc1 (configuration not stated) | 17.4
CN(CCc1ccncc1)CC1CCCN1c1cccnn1 (configuration not stated) | -69.3
Cc1ccc2oc(SCC(N)=O)nc2n1 | 18.4
CCc1nc(NS(=O)(=O)c2cccc(F)c2C)no1 | 39.7
Cc1cccc(OCCN2CCCC(c3cc(C(N)=O)[nH]n3)C2)c1 (configuration not stated) | -46.4
CCOc1cc(C)nc(N2CCN(Cc3nccn3CC)CC2)n1 | 50.8
CCCN1CCC(NC(=O)Nc2ccc(OC)c(OC)c2)CC1 | -4.46
c1ccc2c(c1)C(NC1CCCC1)CC21CCNCC1 (configuration not stated) | 71.1
COCCN1CCCC1c1nccnc1Nc1nccs1 (configuration not stated) | 61.9
COCCNc1ccccc1CNC(=O)NCc1cnc(C)s1 | 52.1
CN1C(=O)CCCC12CCCN(Cc1nccs1)C2 (configuration not stated) | 16.9
O=C(c1ccc2c(c1)OCO2)N1CCCC(n2ccnc2)C1 (configuration not stated) | -9.37
O=C(C[S+]([O-])Cc1cccc(C(F)(F)F)c1)NC1CCCC1 (configuration not stated) | 21.9

SMILES | INHIBITION [%]
CNc1cc(C2CCCN2Cc2ccc(OCC(=O)O)cc2)ccn1 (configuration not stated) | -17.7
Cc1ccc(CN2CCC3(CCCN(Cc4ccc(F)c(F)c4)C3)C2)o1 (configuration not stated) | 54.7
COc1cccc(-c2c[nH]c(C3CCCN3)n2)c1 (configuration not stated) | -8.45
CC(=O)N1CCN(c2cc(CCN)nc(C3CC3)n2)CC1 | 3.91
COCCN1C(=O)CC(c2cccnc2)C12CCN(C(=O)C1CC1)CC2 (configuration not stated) | 24
CN(Cc1ncnn1C1Cc2ccccc2C1)C1CCS(=O)(=O)C1 (configuration not stated) | 25.4
Cc1nn(C)c2ncc(S(=O)(=O)N3CCCC(C(N)=O)C3)cc12 (configuration not stated) | 36.5
Cc1ccc(F)c(C(=O)NC2CCC(N3C(=O)CCC3=O)CC2)c1 (configuration not stated) | -35
NC(=O)c1cncc(N2CCN(Cc3ccc(F)cc3Cl)CC2)n1 | 69.3
COc1cc(CNC(=O)COC2CCCC2)ccc1O | 9.06
Cn1c(CN2CCCC2)nnc1C1CCCN(C(=O)N2CCOCC2)C1 (configuration not stated) | 5.78
O=C(Cn1cnc2ccccc2c1=O)Nc1cc(C2CC2)n[nH]1 | 89.4
CN(C)C[C@H]1OC[C@@H]2CCN(S(=O)(=O)c3ccc(F)cc3)C[C@@H]21 | 42.7
CCc1nc(C)sc1CN1C[C@@H](C)[C@@](C)(O)C1 | 14.9
NC(=O)Cn1c(CO)cnc1SCC(=O)NCc1ccccc1 | 15
COCCNC(=O)[C@H]1C[C@@H]2CCN(CCc3ccccc3)C[C@H]2O1 | 59
CCOc1ccc(NC(C)=O)cc1S(=O)(=O)Nc1ccon1 | 7.83
Cc1ccc(C(=O)N2Cc3c(CN(C)C)nn(C)c3C2)cc1C | 14.6
CCOc1ccnc(N2CCCN(C(=O)c3cc[nH]c3C)CC2)n1 | -7.31
CSCCCNC(=O)c1coc(Cn2cnc3ccccc32)n1 | 25.1
COc1c(C)cc(CNCc2ccnc(N3CCOCC3)c2)cc1C | 28.8
